More than one record can exist for a structure, and the calls need not agree. The source made the active and inactive calls. The calls were made as follows: active = hit-call score of the fitted dose curve at least 0.9, where 1 is the maximum; inactive = score below 0.9.
The molecules below were run on Monocyte Chemoattractant Protein-1 (MCP1), CCL2 (gene 6347) (assay: BSK_4H_MCP1: BioMAP Diversity Plus: 4H Assay for Monocyte Chemoattractant Protein-1 (MCP1) Biomarker Activity (AID 2283018)). Conditions: primary human endothelial cells (HUVEC); actives raise or lower the signal.
Protocol: BSK_4H is a cell-based, multiplexed-readout assay that uses umbilical vein endothelium, a human vascular primary cell, with measurements taken at 24 hours after chemical dosing in a 96-well plate.BSK_4H_MCP1 is an assay component measured in the BSK_4H assay. It measures MCP-1 antibody related to regulation of gene expression using ELISA technology.Data from the assay component BSK_4H_MCP1 was analyzed into 1 assay endpoint. This assay endpoint, BSK_4H_MCP1, was analyzed with bidirectional fitting relative to DMSO as the negative control and baseline of activity. Using a type of binding reporter, gain or loss-of-signal activity can be used to understand changes in the signaling as they relate to the gene CCL2. Furthermore, this assay endpoint can be referred to as a primary readout, because this assay has produced multiple assay endpoints where this one serves a signaling function. To generalize the intended target to other relatable targets, this assay endpoint is annotated to the cytokine intended target family, where the subfamily is chemotactic factor.
The levels of cell surface (or secreted, indicated by the prefix "s") biomarker endpoints were measured by ELISA. Overt cytotoxicity to cells in confluent adherent cultures (all systems other than the BT system) was assessed by measuring total protein levels using sulforhodamine B (SRB) staining in parallel cultures at the time of biomarker measurements, indicated as SRB endpoints. For proliferation assays for adherent cell types, individual cell types are cultured at sub-confluence and relative cell numbers quantified by SRB staining at time points optimized for each system (48 h: 3C and CASM3C systems; 72 h: BT and HDF3CGF systems; 96 h: SAg system). SRB was performed by staining cells with 0.1% SRB after fixation with 10% TCA and reading wells at 560 nm.Viability and proliferation of PBMC (T cells) was quantified by Alamar Blue reduction for the SAg and BT systems. For PBMC viability (referred to as PBMC Cytotoxicity within the assay endpoint names), cells were plated (75,000/well in a 96-well plate) and then chemical samples added for 1 h before addition of activators, SEB and TSST-1 (20 ng/mL final concentration each). Cells were incubated for 90 h. Then, Alamar Blue (20 uL/well) (Invitrogen, Cat DAL1100) was added for 6 h, and the plates were read with a fluorescence microplate reader at 546/580 nm (excitation/emission). For PBMC proliferation, cells were plated and activated as above but incubated for only 16 h prior to addition of Alamar Blue. Plates were read after 6 h.

Row | SMILES | outcome | AC50
1 | CCCCC(CC)COC(=O)CCCCC(=O)OCc1ccccc1 (stereo not given) | inactive | 
2 | CC(C)(C)c1ccc(O)c(C(C)(C)C)c1 |  | 10 µM (active)
3 | CN(C)C=O | inactive | 
4 | CN1CCC[C@H]1c1cccnc1 | inactive | 
5 | CC(C)(C)c1cc(C(C)(C)C)c(O)c(C(C)(C)C)c1 | inactive | 
6 | CC1=C(/C=C/C(C)=C/C=C/C(C)=C/C(=O)O)C(C)(C)CCC1 | inactive | 
7 | Oc1cccc(O)c1 | inactive | 
8 | NCC(F)(F)C(F)(F)C(F)(F)C(F)(F)C(F)(F)C(F)(F)C(F)(F)F | inactive | 
9 | CCCOc1sc(C(=O)N2CCC(c3cc(CN)ccc3F)CC2)c(C)c1Br |  | 9.52 µM (active)
10 | Cc1cc(CCN2CCN(c3nsc4ccccc34)CC2)cc2c1NC(=O)CC2(C)C |  | 8.35 µM (active)
11 | CC(=O)NC1(c2cccc(F)c2)CCN(CC[C@@]2(c3ccc(Cl)c(Cl)c3)CN(c3ccccc3)C(=O)CO2)CC1 | inactive | 
12 | CCN(CC)CCNc1ccc(CNC=O)c2sc3ccc(OC)cc3c(=O)c12 |  | 20 µM (active)
13 | CCCCCCCCCCCCCC[N+](C)(C)C |  | 1.69 µM (active)
14 | CCCOC(=O)c1ccc(O)cc1 | inactive | 
15 | Cc1cc(C)c(O)c(C)c1 | inactive | 
16 | O=C(O)Cc1cc(I)c(Oc2cc(I)c(O)c(I)c2)c(I)c1 |  | 19.9 µM (active)
17 | CCOC(=O)CC(O)(CC(=O)OCC)C(=O)OCC | inactive | 
18 | COC(=O)CCCCC(=O)OC | inactive | 
19 | COCC(C)OCC(C)O (stereo not given) | inactive | 
20 | CCCCOCCO | inactive | 

Row | SMILES | outcome | AC50
21 | O=C(OCCOCCOC(=O)c1ccccc1)c1ccccc1 | inactive | 
22 | OC1CCCCC1 | inactive | 
23 | CCCCCCCCCCCCN1CCCC1=O |  | 27.8 µM (active)
24 | CC(C)CCCCCCOC(=O)CCCCC(=O)OCCCCCCC(C)C | inactive | 
25 | NC(=O)N(O)[C@@H]1C=C[C@H](Oc2cccc(Oc3ccc(F)cc3)c2)C1 | inactive | 
26 | ClC1=C(Cl)C(Cl)(Cl)C(Cl)=C1Cl |  | 7.06 µM (active)
27 | CCCCCCC(=O)O | inactive | 
28 | OCCC(F)(F)C(F)(F)C(F)(F)C(F)(F)C(F)(F)C(F)(F)C(F)(F)C(F)(F)F | inactive | 43.6 µM (active)
29 | CCCCCCCCCCCCc1ccccc1S(=O)(=O)O | inactive | 
30 | CC(=O)CC(C)(C)O | inactive | 
31 | OCCC(F)(F)C(F)(F)C(F)(F)C(F)(F)C(F)(F)C(F)(F)F | inactive | 
32 | CC[C@H](c1ccc(O)cc1)[C@@H](CC)c1ccc(O)cc1 |  | 20 µM (active)
33 | C#C[C@]1(O)CC[C@H]2[C@@H]3CCC4=CC(=O)CC[C@@H]4[C@H]3CC[C@@]21C | inactive | 
34 | CCCCCCCCCCCCCCCS(=O)(=O)Oc1ccccc1 | inactive | 
35 | NC(=O)N1C(=O)C(C(=O)c2cc(Cl)cs2)c2cc(F)c(Cl)cc21 (stereo not given) | inactive | 
36 | CCCCCCCC(=O)O | inactive | 
37 | N#C[C@@H]1CC(F)(F)CN1C(=O)CNC1CC2CCC(C1)N2c1ncccn1 (stereo not given in full) | inactive | 
38 | COCC(C)O (stereo not given) | inactive | 
39 | Oc1cc2ccccc2c2ccccc12 |  | 7.67 µM (active)

From PubChem BioAssay (EPA / NIEHS)
